PINK1 modulator: A Quantitative High throughput Screen to Identify Chemical Modulators of PINK1 Expression. PINK1 immunofluorescence, high-content cytometry, 24 h. Potency, µM (top dose mostly 76.6 µM), for the others: at the top dose activation (PINK1 increase), usual class: activators. 410,000 tested, 0.2% active. AID 624263, 2012; active = well fitted activation curve with a large enough effect; inconclusive = small, poorly fitted or top-dose-only effect; cell line not stated here; note: % of control where 0% means no effect; nearly all actives have a fitted effect of over 65% in size
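PINK1 protein level read as immunofluorescence by microplate cytometer in a fixed, stained stable cell line after 24 h exposure to five compound concentrations, with CCCP as control.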
SW480 rereplic: A quantitative high throughput screen for small molecules that induce DNA re-replication in SW480 colon adenocarcinoma cells | Potency, µM (doses to about 46.1 µM), without a hit: at the top dose re-replication activation, usual class: activators | 340,000 tested, 1.8% active | AID 624297, 2012 | SW480 DNA re-replication, Hoechst DNA content imaging, 48 h; note: % of control where 0% means no effect; nearly all actives have a fitted effect of over 55% in size
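Image-based DNA-content assay: after two days of treatment, nuclei were labelled with the DNA dye Hoechst and imaged, and hits were compounds raising the count of nuclei showing high fluorescence intensity.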
TSG101-PTAP inh: qHTS Assay for Iinhibitors of HIV-1 Budding by Blocking the Interaction of PTAP/TSG101. 340,000 tested, under 10 active. AID 493005, 2010. Tumor susceptibility gene 101 protein (Homo sapiens), Q99816. Fluorescence polarization, FITC-PTAP peptide / Tsg101 binding. Potency, µM (series often up to 115 µM), inactives show top-dose activity change, negative = inhibition, hits mostly inhibitors; active = well fitted inhibition curve with a large enough effect in the main read-out, with a control signal flat, not every such curve was filed as active; inconclusive = small, poorly fitted or top-dose-only effect, or effect the other way, or a change in a side signal; inactive = no such curve, though single readings can be large or run the other way; note: % of control where 0% means no effect
Target sequence (Q99816 whole entry, looked up): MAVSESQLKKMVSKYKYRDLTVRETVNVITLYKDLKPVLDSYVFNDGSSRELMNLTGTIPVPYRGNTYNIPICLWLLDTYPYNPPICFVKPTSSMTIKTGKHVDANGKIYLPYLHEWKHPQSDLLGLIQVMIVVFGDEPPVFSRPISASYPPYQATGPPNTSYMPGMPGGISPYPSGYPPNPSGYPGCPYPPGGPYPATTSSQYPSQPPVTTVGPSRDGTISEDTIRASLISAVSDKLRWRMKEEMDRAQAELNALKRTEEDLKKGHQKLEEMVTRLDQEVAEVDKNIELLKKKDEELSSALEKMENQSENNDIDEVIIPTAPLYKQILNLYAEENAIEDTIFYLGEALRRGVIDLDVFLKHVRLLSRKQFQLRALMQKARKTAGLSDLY
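Fluorescence anisotropy tracks displacement of a FITC-tagged PTAP peptide (50 nM) from the Tsg101 binding domain (10 uM), following a 20 min room-temperature incubation at pH 7.5.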
MCF10A rereplic: A quantitative high throughput screen for small molecules that induce DNA re-replication in MCF 10a normal breast cells. MCF 10A DNA re-replication, Hoechst nuclear intensity, 48 h. Potency, µM (top dose mostly 46.1 µM), for inactives: at the highest dose activity, positive = re-replication, hits mostly activators. 350,000 tested, 2.9% active; note: % of control where 0% means no effect; nearly all actives have a fitted effect of over 50% in size
KB-3-1 tox: qHTS assay for MDR1-selective chemotherapeutics: Primary screen using the parental adenocarcinoma cell KB-3-1; Potency, µM (titrated, usually from 46.1 µM), most hits filed as cytotoxic; KB-3-1 viability, CellTiter-Glo ATP luminescence, 72 h; AID 1347075, 2019; 400,000 tested, 1.4% active; note: % is set by controls: 0 for no effect and ±100 for the full control effect; nearly all actives have a fitted effect of over 60% in size
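Cells are dispensed, compounds pinned in, plates held at 37 °C for 72 h, then CellTiter-Glo is added and luminescence read after 10 minutes. Cell line: parental KB-3-1 in phenol-red-free DMEM, 10% FBS.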
KB-V1 MDR tox: qHTS assay for MDR1-selective chemotherapeutics: Primary screen using the drug-selected MDR subline cells KB-V1; KB-V1 MDR cells viability, CellTiter-Glo, 72 h; Potency, µM (top dose mostly 46.1 µM), actives largely listed as cytotoxic; 400,000 tested, 3.4% active; note: % is set by controls: 0 for no effect and ±100 for the full control effect; nearly all actives have a fitted effect of over 60% in size
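Cells of the MDR subline KB-V1 are plated, dosed with compound at multiple concentrations, and incubated 72 h at 37 degrees C; CellTiter-Glo is then added and luminescence read after 10 min.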
* marks the source's active call; other numbers are inactive results; i = inactive; ? = inconclusive; nt = no result given; ! = not active in a repeat; [ ] = remark or other dose. Hits are enriched below; roughly 6.8% of the tested compounds scored in any of these assays. Unless noted, calls come from the whole dose curve; as a rule, active = well fitted curve in the direction sought with a large enough effect; inconclusive = small, poorly fitted or top-dose-only effect, or another doubt; inactive = no such curve, though single readings can be large; an effect the other way counts as inactive or inconclusive. Potency is the fitted concentration of half-maximal effect.

SMILES	PINK1 modulator	SW480 rereplic	TSG101-PTAP inh	MCF10A rereplic	KB-3-1 tox	KB-V1 MDR tox
COc1ccc(/C=C2/CCc3ccccc3C2=O)cc1OC	6.3%	-0.4%	-6.6%	13.6%	i	?
COc1cc(/C=C2\CCc3ccccc3C2=O)cc(OC)c1OC	-4.4%	?	0.1%	?	?	?
CN1CCN(Cc2cc(COCc3ccccc3)c3cccnc3c2O)CC1	-1.0%	6.31µM*	-4.8%	?	?	?
NS(=O)(=O)c1ccc(CCNc2ncnc3c2cnn3-c2cccc(Cl)c2)cc1	-0.5%	nt	nt	nt	i	i
Cc1nnc2sc(-c3csc4c3CCCC4)nn12	-1.5%	-2.8%	-2.5%	?	8.2µM*	7.31µM*
COc1cccc(-c2cc(=O)c3cc(NC(=O)c4ccc(Cl)cc4)ccc3[nH]2)c1	5.6%	?	-0.6%	?	1.3µM*	i
CCOc1ccc(Oc2nc(NCC(C)C)nc(NC(C)(C)C)n2)nn1	2.3%	nt	nt	nt	nt	nt
COc1cc(OC)cc(C(=O)Oc2c(CN3CCOCC3)cc(Cl)c3cccnc23)c1	0.1%	?	-2.4%	-3.2%	i	?
O=C(c1ccccn1)N1CCN(c2ccc(C(F)(F)F)cn2)CC1	7.8%[38.3 µM]	-7.0%	-5.6%	16.1%	i	16.4µM*
CCCNC(=O)C1CCN(S(=O)(=O)c2cccs2)CC1	-0.3%	-31.4%	-0.4%	22.9%	i	i
COc1ccc2nc(NC(=O)C3CCN(S(=O)(=O)c4cccc5nsnc45)CC3)sc2c1	-1.8%	-3.9%	-6.4%	?	?	1.64µM*
Cc1ccc(NC(=O)Nc2cn(CC(C)C)c(=O)c3ccccc23)cc1N(C)C	-3.5%	nt	nt	nt	i	i
CCc1ccccc1NC(=O)c1nnn(Cc2ccc(Cl)cc2)c1N	3.6%	nt	nt	nt	i	i
CCc1cccc(C)c1NC(=O)CCCn1nc(C)c2sc3ccccc3c2c1=O	0.4%	nt	nt	nt	i	i
Cc1ccc(C2=NN(S(=O)(=O)c3ccccc3)C(c3ccccc3O)C2)cc1 (stereo unspecified)	0.2%	6.1%	2.0%	152.5%	i	?
COc1cc2c(cc1NC(=O)COC(=O)[C@@H](NC(=O)c1ccccc1F)C(C)C)oc1ccccc12	0.8%	-13.8%	-4.2%	-0.6%	i	16.4µM*
Cc1nn(-c2ccccc2)c(C)c1/C=N/NC(=O)c1cc(-c2ccc(Cl)s2)[nH]n1	?	5.17µM*	-0.5%	3.66µM*	2.91µM*	11.6µM*
Cc1cc(=O)oc2cc3c(cc12)OCCN3	-0.8%	?	-7.6%	8.2µM*	i	i
COc1ccc(/C=N/Nc2cc(C)nc(-n3nc(C)cc3C)n2)cc1	5.7%	?	0.0%	?	?	i
Cc1ccc(C)c(NC(=O)c2oc(=O)c3ccccc3c2-c2ccccc2)c1	-0.2%	-11.1%	0.4%	23.6%	i	18.4µM*!
CCCOc1ccc(C(=O)c2ccccc2C(=O)OC2CCOC2=O)cc1OCCC (stereo unspecified)	-2.3%	8.2%	-1.4%	?	?	i
COCCCNC(=O)/C(C#N)=C/c1c(N2CCN(C)CC2)nc2ccccn2c1=O	2.0%	?	-3.6%	20.6µM*	i	i
O=C(Cn1c(=O)n(Cc2ccco2)c(=O)c2cccnc21)Nc1ccccc1F	1.5%	nt	nt	nt	i	i
Cc1ccc(S(=O)(=O)CCC(=O)OCC(=O)Nc2cccc(S(=O)(=O)N3CCCCC3)c2)cc1	-1.0%	nt	nt	nt	i	i
CC(=O)Oc1cc(C)c(OC(C)=O)c2ccccc12	nt	26.6µM*	nt	?	nt	nt
SMILES	PINK1 modulator	SW480 rereplic	TSG101-PTAP inh	MCF10A rereplic	KB-3-1 tox	KB-V1 MDR tox
CCOC(=O)N/N=C\c1cccc(OC)c1	0.7%	15.7%	0.2%	-52.6%	i	i
O=C(COc1ccccc1)NCC(=O)NC1CCCCC1	-0.5%	-8.2%	-3.6%	-2.3%	i	i
CSc1nn(Cc2ccccc2C)c(NC(C)=O)c1S(=O)(=O)c1ccc(C)cc1	-0.8%	nt	nt	nt	i	i
O=C(NCc1ccccc1)C(=O)NCC(c1ccc2c(c1)OCO2)N1CCOCC1 (stereo unspecified)	-1.0%	nt	nt	nt	nt	nt
Clc1ccc(/C=N/Nc2nnc(-c3ncc[nH]3)c3ccccc23)cc1	11.8%[38.3 µM]	22.9%	-5.0%	9.4%	i	7.31µM*
COc1ccc(NC(=O)Nc2cc(C(=O)NCc3ccc(C)cc3)ccc2N2CCCC2)cc1	1.4%	nt	nt	nt	i	i
Cc1noc(C)c1COC(=O)c1cc(=O)[nH]c2ccccc12	1.3%	0.4%	-4.1%	0.8%	?	5.8µM*
CCN(CC)S(=O)(=O)c1ccc2c(c1)c(=O)c(C(=O)N1CCN(c3ccc(OC)cc3)CC1)cn2C	0.9%	nt	nt	nt	i	i
Cc1ccc(C)c(NC(=O)CCc2c(C)nn(-c3ccc(N4CCCC4)nn3)c2C)c1	-0.4%	nt	nt	nt	nt	nt
C=CCSc1nnc(-c2sc(-c3ccccc3)nc2C)n1C	nt	-8.1%	-6.3%	6.2%	i	i
CCOc1ccc(CN(C(=O)c2cc(=O)c3cc(Cl)ccc3o2)C2CCS(=O)(=O)C2)cc1 (stereo unspecified)	0.8%	nt	nt	nt	i	i
Cc1ccc(S(=O)(=O)c2c(C)nn(C(C)(C)C)c2OC(=O)c2ccco2)cc1	?	-0.5%	-3.5%	13µM*	i	i
Cn1nnnc1Sc1ncnc2scc(-c3cccc4ccccc34)c12	3.4%	7.2%	-0.2%	?	16.4µM*	i
